In PubChem BioAssay (EPA / NIEHS):
Inconclusive results are not listed. The source made the active and inactive calls. How the source made its calls: active means hit-call score of the fitted dose curve at least 0.9, where 1 is the maximum; inconclusive means response in the unintended direction; inactive means score below 0.9.

What was measured:
[1] = target: Histone deacetylase 3 (Homo sapiens) (UniProt O15379); test: NVS_ENZ_hHDAC3: NovaScreen (NVS) Enzymatic Assay for human Histone Deacetylase 3 (HDAC3) (AID 2283163)
Procedure, shortened: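 Recombinant human HDAC3 with fluorescent substrate, 1 h after dosing; product separated from substrate by electrophoretic mobility shift and read by fluorescence. Primary screen at 25 uM in duplicate; actives (e.g. ≥30% inhibition) retested in concentration-response up to 50 uM.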

[2] = target: human MAP Kinase-Activated Protein Kinase 2 (MAPKAPK2), MAPKAPK2 (gene 9261) (UniProt P49137); test: NVS_ENZ_hMAPKAPK2: NovaScreen (NVS) Enzymatic Assay for human MAP Kinase-Activated Protein Kinase 2 (MAPKAPK2) (AID 2283178)
Sequence of human MAP Kinase-Activated Protein Kinase 2 (MAPKAPK2), MAPKAPK2 (gene 9261) (P49137 whole entry, looked up): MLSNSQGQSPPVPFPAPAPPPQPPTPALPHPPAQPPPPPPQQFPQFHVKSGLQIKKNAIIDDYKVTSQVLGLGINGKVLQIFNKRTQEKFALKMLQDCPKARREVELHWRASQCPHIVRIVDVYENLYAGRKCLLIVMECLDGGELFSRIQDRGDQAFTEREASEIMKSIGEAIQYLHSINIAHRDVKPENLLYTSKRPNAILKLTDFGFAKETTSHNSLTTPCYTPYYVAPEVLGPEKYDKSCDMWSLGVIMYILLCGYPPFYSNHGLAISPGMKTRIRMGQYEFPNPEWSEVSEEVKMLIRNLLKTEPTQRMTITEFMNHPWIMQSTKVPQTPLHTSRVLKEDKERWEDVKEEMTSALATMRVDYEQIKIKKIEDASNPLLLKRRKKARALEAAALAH
Procedure, shortened: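 Cell-free recombinant human MAPKAPK2 activity measured by fluorescence with electrophoretic mobility shift separation of substrate and product, 1 hr after dosing. Loss of signal versus DMSO; primary screen at 25 uM, concentration-response up to 50 uM.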

[3] = target: human Phosphoinositide 3-kinase alpha (PI3Ka), PIK3CA (gene 5290) (UniProt P42336); test: NVS_ENZ_hPI3Ka: NovaScreen (NVS) Enzymatic Assay for human Phosphoinositide 3-kinase alpha (PI3Ka) (AID 2283196)
Procedure, shortened: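 Duplicate single-point screen (25 uM), then singleton dose-response (max 50 uM) for compounds meeting the threshold. Cell-free kinase reaction, 1 h; fluorescent mobility-shift readout.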

[4] = target: human Ephrin type-A Receptor 1 (EphA1), EPHA1 (gene 2041) (UniProt P21709); test: NVS_ENZ_hEphA1: NovaScreen (NVS) Enzymatic Assay for human Ephrin type-A Receptor 1 (EphA1) (AID 2283158);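 further: activity is signal loss versus DMSO meaning EphA1 kinase inhibition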
Sequence of human Ephrin type-A Receptor 1 (EphA1), EPHA1 (gene 2041) (P21709 whole entry, looked up): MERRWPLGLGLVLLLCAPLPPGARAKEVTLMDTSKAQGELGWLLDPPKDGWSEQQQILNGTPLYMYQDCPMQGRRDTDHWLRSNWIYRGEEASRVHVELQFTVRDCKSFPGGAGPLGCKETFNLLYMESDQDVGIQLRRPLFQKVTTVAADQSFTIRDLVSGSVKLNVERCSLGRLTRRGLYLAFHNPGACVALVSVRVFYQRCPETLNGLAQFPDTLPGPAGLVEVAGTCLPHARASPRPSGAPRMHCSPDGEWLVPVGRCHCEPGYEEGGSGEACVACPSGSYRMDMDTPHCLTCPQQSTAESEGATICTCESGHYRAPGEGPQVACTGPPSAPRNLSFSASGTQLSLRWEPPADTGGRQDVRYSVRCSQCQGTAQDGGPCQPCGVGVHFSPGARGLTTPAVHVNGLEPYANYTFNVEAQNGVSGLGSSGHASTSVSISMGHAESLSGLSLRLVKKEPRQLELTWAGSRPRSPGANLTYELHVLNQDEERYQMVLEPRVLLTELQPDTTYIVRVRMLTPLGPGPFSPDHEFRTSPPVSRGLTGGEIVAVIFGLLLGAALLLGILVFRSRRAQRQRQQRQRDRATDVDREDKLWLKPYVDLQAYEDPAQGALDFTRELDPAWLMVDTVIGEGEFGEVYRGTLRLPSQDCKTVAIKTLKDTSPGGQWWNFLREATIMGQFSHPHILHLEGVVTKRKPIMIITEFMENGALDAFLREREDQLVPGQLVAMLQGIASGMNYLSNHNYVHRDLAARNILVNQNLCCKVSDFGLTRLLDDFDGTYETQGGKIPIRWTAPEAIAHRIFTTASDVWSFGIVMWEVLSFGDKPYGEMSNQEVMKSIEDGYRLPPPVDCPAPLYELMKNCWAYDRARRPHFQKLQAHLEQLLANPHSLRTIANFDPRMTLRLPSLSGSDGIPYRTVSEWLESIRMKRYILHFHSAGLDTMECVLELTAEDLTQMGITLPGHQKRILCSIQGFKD
Procedure, shortened: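 Chemicals first tested in duplicate at 25 uM against recombinant EphA1 with a fluorescent substrate; those passing threshold went to singleton dose-response topping at 50 uM. Activity read 1 h later as mobility-shift fluorescence, loss of signal relative to DMSO.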

[5] = target: human Insulin Receptor (InsR), INSR (gene 3643) (UniProt P06213); test: NVS_ENZ_hInsR: NovaScreen (NVS) Enzymatic Assay for human Insulin Receptor (InsR) (AID 2283168)
Procedure, shortened: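 Fluorescent substrate phosphorylation by recombinant kinase, product resolved by electrophoretic mobility shift, read 1 h after dosing. Screened in duplicate at 25 uM; hits (e.g., 30% inhibition) run in concentration-response to 50 uM; DMSO as baseline.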

[6] = target: Collagenase 3 (Homo sapiens) (UniProt P45452); test: NVS_ENZ_hMMP13: NovaScreen (NVS) Enzymatic Assay for human Matrix Metalloproteinase-13 (MMP13) (AID 2283182)
Procedure, shortened: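 Recombinant MMP13 cleaving fluorescent substrate, cell-free, measured 1 h after dosing. Primary duplicate screen at 25 uM; actives tested in concentration-response up to 50 uM; loss of signal relative to DMSO.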

[7] = target: human Matrix Metalloproteinase-7 (MMP7), MMP7 (gene 4316) (UniProt P09237); test: NVS_ENZ_hMMP7: NovaScreen (NVS) Enzymatic Assay for human Matrix Metalloproteinase-7 (MMP7) (AID 2283183)
Sequence of human Matrix Metalloproteinase-7 (MMP7), MMP7 (gene 4316) (P09237 whole entry, looked up): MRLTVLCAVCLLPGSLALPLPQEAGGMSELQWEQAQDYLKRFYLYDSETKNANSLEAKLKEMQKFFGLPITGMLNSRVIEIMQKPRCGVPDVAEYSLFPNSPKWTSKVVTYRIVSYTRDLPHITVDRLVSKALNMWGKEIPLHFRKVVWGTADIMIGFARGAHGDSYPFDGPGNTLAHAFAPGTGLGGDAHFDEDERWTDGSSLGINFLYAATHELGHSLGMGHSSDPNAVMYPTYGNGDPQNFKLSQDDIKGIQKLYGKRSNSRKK
Procedure, shortened: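 Cell-free fluorescence enzymatic assay read 1 h after compound addition, activity loss analyzed against DMSO. Primary duplicate testing at 25 uM; compounds meeting threshold rerun in singleton concentration-response up to 50 uM.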

[8] = target: human FYN Proto-Oncogene, Src family Tyrosine Kinase (Fyn), FYN (gene 2534) (UniProt P06241); test: NVS_ENZ_hFyn: NovaScreen (NVS) Enzymatic Assay for human FYN Proto-Oncogene, Src family Tyrosine Kinase (Fyn) (AID 2283161)
Procedure, shortened: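 Recombinant enzyme with fluorescent substrate, product separated by electrophoretic mobility shift; read 1 h after dosing. Duplicate 25 uM single-point screen, actives retested in concentration series; loss of signal vs DMSO.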

[9] = target: human Janus Kinase 2 (Jak2), JAK2 (gene 3717) (UniProt O60674); test: NVS_ENZ_hJak2: NovaScreen (NVS) Enzymatic Assay for human Janus Kinase 2 (Jak2) (AID 2283169)
Sequence of human Janus Kinase 2 (Jak2), JAK2 (gene 3717) (O60674 whole entry, looked up): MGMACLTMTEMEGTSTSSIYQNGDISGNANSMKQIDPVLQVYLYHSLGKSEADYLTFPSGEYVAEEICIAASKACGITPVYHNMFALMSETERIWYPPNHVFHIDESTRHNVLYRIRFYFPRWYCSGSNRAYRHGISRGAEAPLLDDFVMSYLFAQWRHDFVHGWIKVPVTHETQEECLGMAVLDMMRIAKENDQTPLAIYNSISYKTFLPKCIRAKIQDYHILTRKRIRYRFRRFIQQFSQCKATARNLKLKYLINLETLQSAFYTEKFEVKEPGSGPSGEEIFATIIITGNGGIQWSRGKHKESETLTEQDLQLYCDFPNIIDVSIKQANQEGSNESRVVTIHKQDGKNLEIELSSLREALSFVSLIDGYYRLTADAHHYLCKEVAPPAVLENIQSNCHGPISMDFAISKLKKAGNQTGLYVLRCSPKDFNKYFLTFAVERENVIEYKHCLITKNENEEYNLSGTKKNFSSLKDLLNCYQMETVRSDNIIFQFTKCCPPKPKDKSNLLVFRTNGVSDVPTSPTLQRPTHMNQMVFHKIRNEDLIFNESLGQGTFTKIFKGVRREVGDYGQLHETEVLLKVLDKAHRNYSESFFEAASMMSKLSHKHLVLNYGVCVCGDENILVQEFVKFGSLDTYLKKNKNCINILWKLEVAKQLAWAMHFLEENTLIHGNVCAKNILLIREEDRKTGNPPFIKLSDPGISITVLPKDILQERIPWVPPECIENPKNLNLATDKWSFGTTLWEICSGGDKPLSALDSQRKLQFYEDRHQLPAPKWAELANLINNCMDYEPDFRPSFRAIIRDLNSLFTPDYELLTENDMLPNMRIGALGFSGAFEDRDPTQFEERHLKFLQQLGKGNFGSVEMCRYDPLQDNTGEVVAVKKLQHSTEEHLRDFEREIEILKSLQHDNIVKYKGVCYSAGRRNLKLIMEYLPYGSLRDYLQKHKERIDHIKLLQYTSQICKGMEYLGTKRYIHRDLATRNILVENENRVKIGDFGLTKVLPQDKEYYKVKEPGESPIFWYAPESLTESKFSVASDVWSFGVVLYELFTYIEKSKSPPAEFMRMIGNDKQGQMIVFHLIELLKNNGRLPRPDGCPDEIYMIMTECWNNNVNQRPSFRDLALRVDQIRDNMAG
Procedure, shortened: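 Cell-free recombinant human JAK2 enzyme activity assay, fluorescence/electrophoretic mobility shift read 1 h after dosing. Screened in duplicate at 25 uM, then concentration-response up to 50 uM; activity as signal loss relative to DMSO.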

[10] = target: human Mitogen- and Stress-activated Protein Kinase-1 (Msk1), RPS6KA5 (gene 9252) (UniProt O75582); test: NVS_ENZ_hMsk1: NovaScreen (NVS) Enzymatic Assay for human Mitogen- and Stress-activated Protein Kinase-1 (Msk1) (AID 2283187)
Sequence of human Mitogen- and Stress-activated Protein Kinase-1 (Msk1), RPS6KA5 (gene 9252) (O75582 whole entry, looked up): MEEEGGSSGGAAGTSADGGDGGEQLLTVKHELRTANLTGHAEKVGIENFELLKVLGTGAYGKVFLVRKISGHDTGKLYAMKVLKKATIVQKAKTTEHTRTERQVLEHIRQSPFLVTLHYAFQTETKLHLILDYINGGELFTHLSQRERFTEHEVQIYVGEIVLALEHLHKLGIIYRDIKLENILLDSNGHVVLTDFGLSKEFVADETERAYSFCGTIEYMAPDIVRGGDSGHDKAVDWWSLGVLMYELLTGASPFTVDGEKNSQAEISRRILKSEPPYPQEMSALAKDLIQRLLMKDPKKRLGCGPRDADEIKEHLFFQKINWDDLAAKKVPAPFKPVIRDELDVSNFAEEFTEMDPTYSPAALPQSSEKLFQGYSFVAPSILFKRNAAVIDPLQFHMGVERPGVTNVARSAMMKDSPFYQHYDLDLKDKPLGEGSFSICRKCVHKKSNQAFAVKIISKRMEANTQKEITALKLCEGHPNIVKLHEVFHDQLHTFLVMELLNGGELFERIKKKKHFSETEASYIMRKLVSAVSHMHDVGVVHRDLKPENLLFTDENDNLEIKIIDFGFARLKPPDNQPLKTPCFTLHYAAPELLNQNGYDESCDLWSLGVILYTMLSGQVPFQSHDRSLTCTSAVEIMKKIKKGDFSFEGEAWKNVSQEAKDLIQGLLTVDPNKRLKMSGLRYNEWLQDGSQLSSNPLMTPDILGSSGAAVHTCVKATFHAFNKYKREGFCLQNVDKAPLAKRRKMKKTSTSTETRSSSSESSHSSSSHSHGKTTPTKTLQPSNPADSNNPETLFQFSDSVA
Procedure, shortened: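 Recombinant kinase with fluorescent substrate; product separated by electrophoretic mobility shift, read 1 h after dosing. Screened in duplicate at 25 uM; hits (e.g. ≥30% inhibition) tested in concentration–response up to 50 uM. DMSO baseline.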

[11] = target: human Phosphodiesterase 4A1 (PDE4A1), PDE4A (gene 5141) (UniProt P27815); test: NVS_ENZ_hPDE4A1: NovaScreen (NVS) Enzymatic Assay for human Phosphodiesterase 4A1 (PDE4A1) (AID 2283191)
Procedure, shortened: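 Cell-free recombinant human PDE4A1 with fluorescent substrate; product separated by electrophoretic mobility shift, 1 h. Screened at 25 uM, then up to 50 uM in concentration-response; loss of signal fitted against DMSO.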

[12] = target: cAMP-dependent protein kinase catalytic subunit alpha (Homo sapiens) (UniProt P17612); test: NVS_ENZ_hPKA: NovaScreen (NVS) Enzymatic Assay for human Protein Kinase A (PKA) (AID 2283192)
Procedure, shortened: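 Recombinant human PKA with specific fluorescent substrate, product separated by electrophoretic mobility shift, read 1 h after dosing. Primary screen at 25 uM in duplicate; actives then run in concentration-response up to 50 uM, activity relative to DMSO.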

[13] = target: Serine/threonine-protein phosphatase PP1-alpha catalytic subunit (Homo sapiens) (UniProt P62136); test: NVS_ENZ_hPPP1CA: NovaScreen (NVS) Enzymatic Assay for human Protein Phosphatase 1 Aatalytic subunit Alpha (PPP1CA) (AID 2283200)
Procedure, shortened: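 Recombinant enzyme activity read by fluorescence with electrophoretic mobility shift separating substrate from product, 1.33 h after dosing; loss of signal vs DMSO baseline. Primary screen in duplicate at 25 uM; actives retested in concentration-response up to 50 uM.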

[14] = target: human Protein Tyrosine Phosphatase Non-receptor Type 1 (PTPN1), PTPN1 (gene 5770) (UniProt P18031); test: NVS_ENZ_hPTPN1: NovaScreen (NVS) Enzymatic Assay for human Protein Tyrosine Phosphatase Non-receptor Type 1 (PTPN1) (AID 2283201)
Sequence of human Protein Tyrosine Phosphatase Non-receptor Type 1 (PTPN1), PTPN1 (gene 5770) (P18031 whole entry, looked up): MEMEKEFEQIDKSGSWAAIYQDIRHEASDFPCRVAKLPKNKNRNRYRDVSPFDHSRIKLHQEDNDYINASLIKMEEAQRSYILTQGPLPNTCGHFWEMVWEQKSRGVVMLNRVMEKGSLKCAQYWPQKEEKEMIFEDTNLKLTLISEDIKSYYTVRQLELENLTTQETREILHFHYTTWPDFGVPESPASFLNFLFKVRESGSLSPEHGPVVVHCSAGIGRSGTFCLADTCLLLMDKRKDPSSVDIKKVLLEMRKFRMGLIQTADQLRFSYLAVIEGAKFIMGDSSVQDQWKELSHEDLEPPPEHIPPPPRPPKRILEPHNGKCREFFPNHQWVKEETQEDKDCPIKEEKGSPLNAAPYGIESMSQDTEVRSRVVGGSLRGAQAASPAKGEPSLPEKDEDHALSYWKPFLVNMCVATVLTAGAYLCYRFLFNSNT
Procedure, shortened: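 Cell-free fluorogenic-substrate activity assay on recombinant enzyme, read 1.33 h after dosing by fluorescence and electrophoretic mobility shift; loss of signal vs DMSO baseline. Primary screen in duplicate at 25 uM, hits then run in concentration-response up to 50 uM.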

[15] = target: human Phosphodiesterase 10 (PDE10), PDE10A (gene 10846) (UniProt Q9Y233); test: NVS_ENZ_hPDE10: NovaScreen (NVS) Enzymatic Assay for human Phosphodiesterase 10 (PDE10) (AID 2283195)
Sequence of human Phosphodiesterase 10 (PDE10), PDE10A (gene 10846) (Q9Y233 whole entry, looked up): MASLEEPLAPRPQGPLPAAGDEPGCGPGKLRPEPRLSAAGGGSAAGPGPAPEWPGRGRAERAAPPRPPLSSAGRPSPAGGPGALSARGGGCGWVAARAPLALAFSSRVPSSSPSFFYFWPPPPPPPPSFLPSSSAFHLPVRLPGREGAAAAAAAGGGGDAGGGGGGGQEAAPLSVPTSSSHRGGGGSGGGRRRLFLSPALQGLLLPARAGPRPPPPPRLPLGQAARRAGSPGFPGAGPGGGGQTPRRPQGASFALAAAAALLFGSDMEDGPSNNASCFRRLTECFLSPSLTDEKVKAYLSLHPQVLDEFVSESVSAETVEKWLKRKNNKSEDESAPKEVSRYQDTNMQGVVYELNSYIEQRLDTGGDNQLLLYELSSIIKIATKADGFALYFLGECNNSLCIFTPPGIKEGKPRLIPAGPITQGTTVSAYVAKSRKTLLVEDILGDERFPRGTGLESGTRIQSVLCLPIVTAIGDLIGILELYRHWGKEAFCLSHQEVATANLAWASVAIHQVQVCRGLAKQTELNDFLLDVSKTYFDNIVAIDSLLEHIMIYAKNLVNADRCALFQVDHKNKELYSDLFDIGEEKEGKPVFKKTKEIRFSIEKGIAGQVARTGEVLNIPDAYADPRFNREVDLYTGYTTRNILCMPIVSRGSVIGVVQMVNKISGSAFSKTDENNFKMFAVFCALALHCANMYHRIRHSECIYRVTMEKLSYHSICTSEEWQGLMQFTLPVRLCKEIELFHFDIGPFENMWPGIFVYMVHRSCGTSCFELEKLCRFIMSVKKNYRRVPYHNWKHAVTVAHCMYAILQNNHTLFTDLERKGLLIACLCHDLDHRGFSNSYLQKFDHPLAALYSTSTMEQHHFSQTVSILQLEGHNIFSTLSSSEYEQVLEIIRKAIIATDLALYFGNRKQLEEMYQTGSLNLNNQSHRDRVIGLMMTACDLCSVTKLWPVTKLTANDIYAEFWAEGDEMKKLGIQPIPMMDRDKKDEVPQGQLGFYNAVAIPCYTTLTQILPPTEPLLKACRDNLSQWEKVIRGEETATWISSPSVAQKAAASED
Procedure, shortened: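 Recombinant human PDE10 with fluorescent substrate, 1 h, product separated by electrophoretic mobility shift. Loss of enzyme activity fitted against DMSO; initial screen 25 uM in duplicate, actives run to 50 uM maximum.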

## CC(C)c1ccc(C(=O)N=C(N)N)cc1S(C)(=O)=O
[1]
  outcome: inactive
[2]
  outcome: inactive
[3]
  outcome: inactive

## COc1cc(C=O)ccc1O
[4]
  outcome: inactive
[5]
  outcome: inactive

## CN1CCN(Cc2cc(-c3ccc4[nH]c(=O)oc4c3)co2)[C@@H](c2ccc(F)cc2)C1
[6]
  AC50: 7.74 µM (active)
[7]
  outcome: inactive

## CC1=C(/C=C/C(C)=C/C=C/C(C)=C/CO)C(C)(C)CCC1
[8]
  outcome: inactive
[9]
  outcome: inactive
[6]
  AC50: 18.2 µM (active)
[10]
  outcome: inactive
[11]
  outcome: inactive

## Nc1nc(N)c2nc(CNc3ccc(C(=O)N[C@@H](CCC(=O)O)C(=O)O)cc3)cnc2n1
[9]
  AC50: 21.9 µM (active)

## FC(F)(F)C(F)(F)C(F)(F)C(F)(F)C(F)(F)C(F)(F)CCI
[4]
  outcome: inactive
[9]
  outcome: inactive
[10]
  outcome: inactive
[12]
  outcome: inactive
[13]
  outcome: inactive
[14]
  outcome: inactive

## COCCOC[C@H](CC1(C(=O)NC2CCC(C(=O)O)CC2)CCCC1)C(=O)Oc1ccc2c(c1)CCC2 (stereo not given in full)
[6]
  AC50: 17.3 µM (active)

## CNC(=O)[C@H]1O[C@@H](n2cnc3c(NCc4cc(Cl)ccc4OCc4cc(C)no4)ncnc32)[C@H](O)[C@@H]1N
[12]
  outcome: inactive

## O=C(OCCCCCOC(=O)c1ccccc1)c1ccccc1
[12]
  outcome: inactive

## NCC1(Cc2noc(=O)[nH]2)CCCCC1
[15]
  outcome: inactive

## CNCc1cc(F)ccc1Oc1ccc(Cl)c(Cl)c1
[15]
  outcome: inactive

## C1CCC(SSC2CCCCC2)CC1
[14]
  outcome: inactive
